# Source: PubChem BioAssay (NCATS)
# Results filed as inconclusive are left out. Values without a mark were called inactive. Activity calls are given as the source filed them. The call rests on the fitted dose curve; in most records, active means well fitted curve in the direction sought with a large enough effect in the repeat runs; inconclusive means weak or mixed curves; inactive means no such curve, though single readings can be large; an effect the other way counts as inactive or inconclusive.
# Tests used:
# [1] = biological target: Cytochrome P450 2D6 (Homo sapiens) (UniProt P10635); assay: Cytochrome P450 family 2 subfamily D member 6 (CYP2D6) small molecule antagonists: luciferase biochemical (cell-free) qHTS assay (AID 1645840)
# Procedure, shortened: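 P450-Glo luminescent screen: recombinant CYP2D6 enzyme–proluciferin substrate mix preincubated with compound 10 min at room temperature, then NADPH regeneration added for 1 h at room temperature. Detection reagent added for 20 min; luciferin light read as relative luminescence units.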
# [2] = biological target: Cytochrome P450 2C9 (Homo sapiens) (UniProt P11712); assay: Cytochrome P450 family 2 subfamily C member 9 (CYP2C9) small molecule antagonists: luciferase biochemical (cell-free) qHTS assay (AID 1645842)
# Procedure, shortened: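 Luminescence, after 20 min with luciferin detection reagent, reflected CYP2C9 turnover during a 1 h NADPH-driven reaction at 37C. Enzyme-substrate mix contained 0.4% bovine serum albumin and was preincubated with compound 10 min at room temperature.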
# Further: nearly all actives have a fitted effect of over 55% in size.
# Potency means the concentration at half of the fitted maximal effect.
# Chain of Cytochrome P450 2C9 (Homo sapiens) (P11712 whole entry, looked up): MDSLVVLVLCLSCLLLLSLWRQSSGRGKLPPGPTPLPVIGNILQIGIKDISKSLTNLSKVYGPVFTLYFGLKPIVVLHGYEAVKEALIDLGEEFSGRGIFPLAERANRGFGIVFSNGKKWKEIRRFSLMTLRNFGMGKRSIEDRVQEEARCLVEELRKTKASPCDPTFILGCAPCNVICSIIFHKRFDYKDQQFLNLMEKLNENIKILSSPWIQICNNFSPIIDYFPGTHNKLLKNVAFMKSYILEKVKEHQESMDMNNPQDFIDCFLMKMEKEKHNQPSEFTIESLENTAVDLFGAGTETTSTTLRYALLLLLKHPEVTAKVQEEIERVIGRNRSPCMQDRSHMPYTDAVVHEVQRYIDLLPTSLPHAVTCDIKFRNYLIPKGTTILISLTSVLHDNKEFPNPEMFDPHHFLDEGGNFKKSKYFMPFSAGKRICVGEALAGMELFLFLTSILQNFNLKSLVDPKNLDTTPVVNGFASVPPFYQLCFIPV
# Chain of Cytochrome P450 2D6 (Homo sapiens) (P10635 whole entry, looked up): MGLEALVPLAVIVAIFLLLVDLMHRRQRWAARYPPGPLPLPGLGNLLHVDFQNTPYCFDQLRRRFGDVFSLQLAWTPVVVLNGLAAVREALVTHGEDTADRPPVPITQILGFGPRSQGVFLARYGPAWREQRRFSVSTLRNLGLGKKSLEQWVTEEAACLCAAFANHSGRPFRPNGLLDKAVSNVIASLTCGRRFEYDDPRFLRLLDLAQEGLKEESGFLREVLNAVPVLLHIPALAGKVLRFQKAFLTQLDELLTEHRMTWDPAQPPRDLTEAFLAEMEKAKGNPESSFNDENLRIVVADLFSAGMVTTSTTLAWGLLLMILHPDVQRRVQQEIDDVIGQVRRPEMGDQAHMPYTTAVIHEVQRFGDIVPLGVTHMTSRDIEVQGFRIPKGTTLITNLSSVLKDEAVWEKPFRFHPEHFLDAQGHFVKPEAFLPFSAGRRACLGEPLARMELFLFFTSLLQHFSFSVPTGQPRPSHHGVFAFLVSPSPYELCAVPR
Compound,Potency [1],Potency [2]
O=C(CSc1nc(-c2ccc(F)cc2)[nH]c1-c1ccc(F)cc1)Nc1ccc2c(c1)OCO2,2.13 µM (active),0.849 µM (active)
Cc1ccc(-n2c(SCc3ccccc3C)nc3[nH]ncc3c2=O)cc1C,12 µM (active),21.3 µM (active)
COc1ccc(Cn2c(SCc3ccc(C(=O)NC4CCCC4)cc3)nc3ccncc32)cc1,6.01 µM (active),0.674 µM (active)
COc1cccc(NC(=O)Cn2c(=O)n(CC(=O)NCc3ccc(C)cc3)c(=O)c3sccc32)c1,0.107 µM (active),6.01 µM (active)
COc1ccccc1NC(=O)c1oc2ccccc2c1NC(=O)c1ccccc1C(F)(F)F,inactive,2.68 µM (active)
COc1ccccc1OCCn1c(NC(=O)c2ccccc2Cl)nc2ccccc21,inactive,3.79 µM (active)
Cc1ccc(C2=CC(c3ccccc3C)n3c(nc4ccccc43)N2)cc1 (configuration not stated),9.52 µM (active),3.38 µM (active)
COc1ccc(Cn2c(CCC(=O)Nc3ccc(C)c(C)c3)nc3cccnc32)cc1,inactive,7.56 µM (active)
CCCOCc1cc(CN2CCN(c3ccccc3OC)CC2)c(O)c2ncccc12,13.5 µM (active),7.56 µM (active)
CNC(=O)c1ccc(CSc2nc3ccncc3n2Cc2ccc(C)cc2)cc1,13.5 µM (active),7.56 µM (active)
COc1ccc(CNC(=O)C2CCCN(c3nnc(C)c4c(C)n(-c5ccc(C)cc5)nc34)C2)cc1 (configuration not stated),19 µM (active),2.68 µM (active)
CC(NC(=O)C(=O)Nc1c2c(nn1-c1ccccc1)CSC2)c1ccccc1 (configuration not stated),inactive,3.38 µM (active)
Cc1ccc(CNC(=O)C2CCN(S(=O)(=O)c3c(C)noc3/C=C/c3ccccc3F)CC2)o1,inactive,inactive
Cc1cccc(NC(=O)Cn2cc(C(=O)c3ccco3)c3ccccc32)c1C,6.01 µM (active),3.01 µM (active)
NS(=O)(=O)c1ccc(Cc2c(-c3cccc(-c4ccccc4)c3)nn(-c3nc(C(=O)O)cs3)c2C2CC2)cc1,21.3 µM (active),23.9 µM (active)
Cc1ccc(C)c(Nc2nc3nonc3nc2Nc2cccc(C)c2C)c1,10.7 µM (active),inactive
CCOC(=O)c1ccc(NC(=O)CCn2c(=O)c3cccn3c3cccnc32)cc1,inactive,10.7 µM (active)
O=C(NC1CCCCC1)c1ccc(CSc2nc3cccnc3n2Cc2ccccc2F)cc1,9.52 µM (active),0.338 µM (active)

Compound,Potency [1],Potency [2]
Cc1cc(-c2nc(CN3CCC(C(=O)NCCCN4C[C@H](C)C[C@H](C)C4)CC3)co2)ccc1F,0.952 µM (active),inactive
CC1=C(C(=O)Nc2ccccc2C)C(c2cccnc2)n2nc(SCc3ccccc3)nc2N1 (configuration not stated),inactive,2.39 µM (active)
CC(=O)Nc1ccc(C)cc1-c1nc2ccccc2n(CC(=O)Nc2cc(Cl)ccc2C)c1=O,0.338 µM (active),3.01 µM (active)
CCc1ccc(C2=CC(c3cccc(OC)c3OC)n3c(nc4ccccc43)N2)cc1 (configuration not stated),16.9 µM (active),3.79 µM (active)
CCOC(=O)c1ccc(Nc2nc3nonc3nc2Nc2cccc(C)c2C)cc1,10.7 µM (active),inactive
CCCNC(=O)C1CCC(Cn2c(=O)c3sccc3n(CC(=O)NCc3ccccc3)c2=O)CC1 (configuration not stated),inactive,6.01 µM (active)
COc1ccccc1Nc1nc(-c2ccccc2F)nc2ccccc12,inactive,12 µM (active)
COc1ccc(CC2c3cc(OC)c(OC)cc3CCN2CCC(=O)OCCCCCOC(=O)CCN2CCc3cc(OC)c(OC)cc3C2Cc2ccc(OC)c(OC)c2)cc1OC (configuration not stated),inactive,21.3 µM (active)
COc1ccc2c(c1)CCc1sc(NC(=O)c3cccc(Br)c3)nc1-2,inactive,5.35 µM (active)
COC(=O)C1=C(c2ccccc2)c2ccccc2S(=O)(=O)N1CC(=O)Nc1ccccc1Cl,3.79 µM (active),4.77 µM (active)
O=C(NCc1ccco1)c1ccc2c(c1)N(Cc1cccc(Cl)c1)C(=O)c1ccccc1S2=O (configuration not stated),1.2 µM (active),1.34 µM (active)
COc1cc(C(c2c(C)[nH][nH]c2=O)c2c(C)[nH][nH]c2=O)ccc1OC(=O)c1cccc(C)c1,inactive,12 µM (active)
CCn1cc2nc(SCC(=O)Nc3ccc(OC)c(OC)c3)n(Cc3ccc(Cl)cc3)c(=O)c2n1,9.52 µM (active),3.79 µM (active)
CCNC(=O)N1CCN(C(=O)c2cnc3cc(OC)ccc3c2N2CCC(C)(C#N)CC2)CC1,inactive,2.39 µM (active)
CCOC(=O)N1CCc2c(sc3c2c(=O)n(Cc2ccccc2)c(=O)n3CC(=O)Nc2cccc(C)c2)C1,1.51 µM (active),4.25 µM (active)
C[C@H](O[C@H]1OCCN(Cc2n[nH]c(=O)[nH]2)[C@H]1c1ccc(F)cc1)c1cc(C(F)(F)F)cc(C(F)(F)F)c1,10.7 µM (active),9.52 µM (active)
Nc1ccn(C2O[C@H](CO)[C@@H](O)[C@@H]2O)c(=O)n1 (some centres not stated),inactive,inactive
COc1ccc(C(C#N)C(C)C)cc1OC (configuration not stated),inactive,inactive
